# Compounds with a hit are over-represented: about 1.2% of the library has one in this group of screens.
# Apoferritin bind = candidate novel general anesthetic via apoferritin binding. 0.074% of 350,000 active. Potency, µM (titrated, usually from 77.5 µM), inactives show at the top dose activity change, negative = displacement, hits mostly inhibitors. P02791. apoferritin/1-aminoanthracene competitive binding, fluorescence; also: % is scaled to controls: 0 for no effect and ±100 for the full control effect; nearly all actives have a fitted effect of over 20% in size
# Target sequence (P02791 2-175 limits assumed): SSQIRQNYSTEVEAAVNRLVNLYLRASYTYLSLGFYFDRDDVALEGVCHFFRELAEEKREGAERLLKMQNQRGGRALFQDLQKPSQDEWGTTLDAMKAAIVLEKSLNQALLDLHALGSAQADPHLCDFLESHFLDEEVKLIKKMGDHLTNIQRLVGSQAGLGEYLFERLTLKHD
#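 Horse-spleen apoferritin (10 uM) was mixed with 50% saturated 1-aminoanthracene in PBS, exposed to compounds for 10 min at room temperature, and read for fluorescence (ex 380 nm, em 535 nm). Competitive displacement was fitted with a four-parameter Hill equation.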
# ERG-DNA inh = blocks human ERG Ets domain binding to DNA | P11308 | fluorescence polarization, His-ERG Ets domain / labelled DNA | Potency, µM (highest dose often 76.9 µM), for inactives: at the top dose FP activity, negative = inhibition, actives largely listed as inhibitors | 0.028% of 370,000 active; active = well fitted inhibition curve with a large enough effect in the polarisation, with a control signal flat; inconclusive = small, poorly fitted or top-dose-only effect, or effect the other way, or a change in a side signal; inactive = no such curve, though single readings can be large or run the other way; the % refers to the polarisation;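 also: polarization taken with two DNA probes labelled with fluorescein and Texas red; % of control where 0% means no effect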
# Target sequence (P11308 whole entry, looked up, the tested form may be a part): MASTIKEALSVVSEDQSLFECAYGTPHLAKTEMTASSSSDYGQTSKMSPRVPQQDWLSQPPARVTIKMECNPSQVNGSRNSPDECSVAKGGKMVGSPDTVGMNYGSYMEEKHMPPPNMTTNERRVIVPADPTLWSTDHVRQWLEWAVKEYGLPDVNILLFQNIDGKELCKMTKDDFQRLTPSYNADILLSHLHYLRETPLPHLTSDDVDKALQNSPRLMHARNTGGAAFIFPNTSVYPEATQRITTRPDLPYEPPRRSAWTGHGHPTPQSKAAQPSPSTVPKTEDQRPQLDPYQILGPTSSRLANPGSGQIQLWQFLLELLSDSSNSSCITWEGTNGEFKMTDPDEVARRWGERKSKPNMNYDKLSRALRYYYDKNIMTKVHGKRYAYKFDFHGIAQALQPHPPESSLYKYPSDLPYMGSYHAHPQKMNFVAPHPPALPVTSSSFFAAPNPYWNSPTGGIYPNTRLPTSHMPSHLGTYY
#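 His-tagged ERG Ets domain (1 uM in the protein solution; 300mM KCl, 50mM Tris-HCl, 1mM EDTA, 1mM DTT, pH 7.5) received compound, then a probe mix of 5 nM fluorescein-DNA and 100nM Texas-615-DNA. Fluorescence polarization was read for both dyes.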
# BRCA1 expr act = increases BRCA1 expression | 1.1% of 380,000 active | MCF7-BRCA1-FFLuc reporter, luminescence, 48 h; response scale: scaled: vehicle 0%, 10 µM genistein 100% | Potency, µM (titrated, usually from 46.1 µM), without a hit: top-dose activation, hits mostly activators; also: nearly all actives have a fitted effect of over 80% in size
#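 Reporter cells (MCF7, BRCA1 promoter-firefly luciferase) received library compounds across a concentration series for 48 h. End-point luminescence was measured and concentration-effect curves derived after normalization.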
# GoLoco inh red = inhibitors of human Gai1-RGS12 GoLoco interaction (red fluorophore); P63096; Gai1:RGS12 GoLoco peptide FP, rhodamine, 10 min; Potency, µM (top dose mostly 61.6 µM), for the others: at the highest dose activity, negative = inhibition, actives largely listed as inhibitors; 0.44% of 230,000 active; active = well fitted inhibition curve with a large enough effect, not every such curve was filed as active; inactive = no such curve, though single readings can be large or run the other way; also: % is scaled to controls: 0 for no effect and ±100 for the full control effect; nearly all actives have a fitted effect of over 30% in size
# Numbers without * were called inactive; u = inconclusive; x = no result shown; ! = a repeat was not active; [ ] = remark or other dose. Unless noted, calls follow the shape of the dose curve; as a rule, active = well fitted curve in the direction sought with a large enough effect; inconclusive = small, poorly fitted or top-dose-only effect, or another doubt; inactive = no such curve, though single readings can be large; an effect the other way counts as inactive or inconclusive. Potency is read from the fitted curve at half-maximal effect.
SMILES,Apoferritin bind,ERG-DNA inh,BRCA1 expr act,GoLoco inh red
C=CCN(CC=C)S(=O)(=O)c1ccc(NC(=S)NC(=O)c2ccc(-c3ccccc3)cc2)cc1,u,3.4%,-20.7%,13.9%
C=CCN(CC=C)S(=O)(=O)c1ccc(NC(=S)NC(=O)c2ccco2)cc1,17.8µM*,5.3%,-27.2%,1.2%
OC[C@H]1O[C@@H](c2nc(-c3ccc(Br)cc3)no2)C[C@@H]1O,x,x,7.94µM*,x
COc1ccc(-c2nnc3sc(-c4ccco4)nn23)cc1OC,-20.6%,-2.0%,2.3%,18.3%
O=C(Nc1cccc2nsnc12)c1cccs1,-7.4%,-2.3%,7.08µM*!,8.4%
COc1ccc(C2C(C(=O)c3cccs3)=C(O)C(=O)N2c2nncs2)cc1 (stereo not given),-16.8%,2.6%,1.3%,1.78µM*
CSc1nc(=S)cc(C)[nH]1,-2.4%,1.3%,-3.1%,5.62µM*
O=C(C[n+]1cccc2cc(Cl)ccc21)c1ccc2c(c1)CCCC2,x,x,12.3%,x
COc1ccc(C(=O)Nc2ccccc2C(=O)Nc2ccccc2C(=O)O)cc1,-4.2%,-1.5%,u,x
Cc1c(C=O)c2cc(OCc3ccccc3)ccc2n1C,-14.4%,0.9%,10µM*,x
COc1ccc(C(=O)Nc2cnc3ccccn3c2=O)cc1,-8.5%,-6.4%,4.47µM*,8.7%
Cc1cc(SCC(=O)N/N=C/c2ccc(O)c(O)c2O)c(C)cc1Br,31.6µM*,-28.5%,-84.5%,4.6%
COc1ccccc1CNC(=O)CC(c1ccc(C)cc1)N1Cc2ccccc2C1=O (stereo not given),-7.3%,-2.8%,7.7%,x
CCCNC(=O)N1N=C(c2ccc(N)cc2)c2cc3c(cc2C1C)OCO3 (stereo not given),-3.9%,x,x,x
CC1(C)CC(=O)/C(=N/Nc2ccc(Cl)cc2)CO1,-5.2%,4.1%,3.55µM*,0.6%
CC(C)(C)c1ccc(OCCn2c(CCNC(=O)C3CCCCC3)nc3ccccc32)cc1,x,x,-50.2%,x
N#CC1(C#N)COC23CCCCC2C1(C#N)C(=N)O3 (stereo not given),120.2%,u,0.0%,0.891µM*
O=C(Nc1nnc(CCc2ccccc2)s1)c1ccco1,-0.1%,-2.0%,67.4%,-2.3%
O=C(Nc1ccc2c(c1)OCO2)c1cc(C2CC2)on1,-7.9%,-6.3%,4.47µM*,-3.6%
CC(C)c1cc(C(=O)NC2CCCCC2)no1,-11.7%,-0.9%,8.91µM*,8.2%
C=CCn1c(NCc2ccc(OC)cc2O)nc2ccccc21,-9.4%,0.0%,12.6µM*,x
O=C1c2ccccc2-c2onc3ccc(N4CCCC4)c1c23,u,17.8µM*,-50.8%,-199.9%
COc1cc(/C=C/c2ccnc3ccccc23)ccc1N(C)C,x,x,11.2%,x
Cc1ccccc1C1=NC(c2ccc(F)cc2F)ON1 (stereo not given),-4.3%,-10.0%,22.2%,1.9%
CCCCn1cnc2c(SCc3ccccc3)nc(N)nc21,x,1.1%,7.08µM*,x
SMILES,Apoferritin bind,ERG-DNA inh,BRCA1 expr act,GoLoco inh red
Cc1cc(NC(=O)c2cccc(Oc3ccccc3)c2)n[nH]1,-9.5%,-16.6%,11.2µM*,4.6%
COc1cc(O)ccc1C1CC(=O)Nc2c1c(=O)nc(SCc1ccccc1C)n2C (stereo not given),54.3%,-0.9%,x,x
O=C(Nc1cccc(Cl)c1)OCC#CCCl,-6.6%,x,x,x
c1cc2c(cc1CNc1ccc(N3CCOCC3)cc1)OCO2,x,x,4.47µM*,x
COc1cccc(NCc2nnc(SC(C(=O)N(C)C)c3ccccc3)n2C2CCCCC2)c1 (stereo not given),x,x,-6.7%,x
CC(=O)N1CCN(c2ccc(NC(=O)c3ccc(Cl)cc3)cc2)CC1,-4.1%,-2.4%,1.3%,x
CCS(=O)(=O)N1Cc2ccccc2CC1C(=O)Nc1cccc(C)c1 (stereo not given),u,10.2%,5.01µM*,4.3%
Cc1ccc(NC(=O)c2cnccn2)cc1C,-9.0%,1.2%,7.94µM*,x
C=C(C)C(=O)OCCOC(=O)C(=C)C,-2.9%,x,x,x
Cc1ccc(-c2cc(C(=O)NCc3cccs3)no2)cc1,4.7%,13.4%,4.47µM*,-12.9%
O=C1c2ccccc2C(=O)N1CCC1=CCCCC1,22.4µM*,-13.0%,-49.5%,-0.3%
CC(=O)[C@]1(O)CC[C@@H]2[C@H]3C[C@@H](C)C4=CC(=O)CC[C@@]4(C)C3[C@@H](O)C[C@]21C (stereo not given in full),x,x,x,4.4%[14.2 µM]
CC(C)C[C@H](NC(=O)[C@H](Cc1ccccc1)NC(=O)CNC(=O)[C@H](CCC(=O)O)NC(=O)[C@H](CCCNC(=N)N)NC(=O)[C@H](C)NC(=O)[C@H](C)NC(=O)[C@@H](N)CC(=O)O)C(=O)N[C@@H](CC(=O)O)C(=O)N[C@H](C(=O)N[C@@H](CC(C)C)C(=O)N[C@H](C(=O)N[C@H](C(=O)N[C@@H](CC(C)C)C(=O)N[C@@H](Cc1cnc[nH]1)C(=O)N[C@@H](CCCNC(=N)N)C(=O)N[C@@H](C)C(=O)NCC(=O)N[C@@H](C)C(=O)N[C@@H](CCCNC(=N)N)C(=O)O)C(C)C)C(C)C)[C@@H](C)O,-4.2%,x,x,x
O=S(=O)(Nc1cccc2cccnc12)c1cccs1,x,x,-69.8%,x
Cn1c(NCc2ccccc2Cl)nc2ccccc21,x,0.3%,3.55µM*,x
CCc1cc(C(=O)Cc2cnn(-c3ccccc3)c2)c(O)cc1O,-20.4%,-12.8%,-18.2%,-3.2%
CCC(C(=O)Nc1cc(C)ccc1OC)n1nnc(C(=O)OC)c1C(=O)OC (stereo not given),3.6%,3.7%,x,x
CCN(CC)CCn1c(NCc2ccc(C)o2)nc2ccccc21,-14.4%,-9.6%,-1.4%,11.9%
C=C1C=C(C)n2ncc(C(=O)Nc3ccc(NC(C)=O)c(Cl)c3)c2N1,x,x,1.5%,x
CCOC(=O)c1nnc2cc(-c3ccccc3)nn2c1C,-12.3%,-14.4%,6.31µM*,-0.3%
Cc1nc(-c2ccc(NC(=O)CC(C)C)cc2)cs1,-3.0%,-5.6%,2.24µM*,11.4%
O=c1cccccc1NN=C1CCCCCC1,-22.2%,4.4%,10µM*,-8.6%
O=C(Nc1ccc(NC(=O)C2CC2)cn1)c1ccccc1Cl,5.1%,3.7%,12.6µM*,1.8%
O=C(Nc1ccc(CN2CCOCC2)cc1)c1ccccc1F,-8.2%,-6.1%,70.4%,0.4%
O=c1cccccc1NN=C1CCCCC1,-12.3%,12.8%,14.1%,-1.7%
SMILES,Apoferritin bind,ERG-DNA inh,BRCA1 expr act,GoLoco inh red
O=C(Nc1ccc(Br)cc1)c1cnccn1,-14.5%,x,8.91µM*,18.0%
O=C1CCc2cc(-c3csc(-c4ccc(O)cc4)n3)ccc2N1,x,x,3.7%,x
CC[C@H](C)[C@H](NC(=O)[C@H](C)NC(=O)[C@H](Cc1cnc[nH]1)NC(=O)[C@@H]1CCCN1C(=O)CNC(=O)[C@H](CC(C)C)NC(=O)[C@H](CC(C)C)NC(=O)[C@H](Cc1ccc(O)cc1)NC(=O)CNC(=O)[C@H](C)NC(=O)[C@H](CO)NC(=O)[C@H](CC(N)=O)NC(=O)[C@H](CC(C)C)NC(=O)[C@@H](NC(=O)[C@H](Cc1c[nH]c2ccccc12)NC(=O)CN)[C@@H](C)O)C(=O)N[C@@H](CC(=O)O)C(=O)N[C@@H](CC(N)=O)C(=O)N[C@@H](Cc1cnc[nH]1)C(=O)N[C@@H](CCCNC(=N)N)C(=O)N[C@@H](CO)C(=O)N[C@@H](Cc1ccccc1)C(=O)N[C@@H](CO)C(=O)N[C@@H](CC(=O)O)C(=O)N[C@@H](CCCCN)C(=O)N[C@@H](Cc1cnc[nH]1)C(=O)NCC(=O)N[C@@H](CC(C)C)C(=O)N[C@H](C(N)=O)[C@@H](C)O,5.1%,x,x,x
CCn1nccc1C(=O)Nc1ccc(Cl)cc1Cl,-0.2%,16.3%,10µM*,3.6%
CCOC(=O)N/N=C1/C[C@@H](O)[C@@H](O)[C@@H]2[C@@H]3C(=O)N(C(C)(C)C)C(=O)[C@H]3CC[C@H]12,-5.3%[15.3 µM],x,x,x
Cc1cc(NC(=O)Cn2nnc3sc4c(c3c2=O)CCC(C(C)(C)C)C4)no1 (stereo not given),12.6µM*,8.7%,-33.6%,x
Cc1nc(-c2ccc3c(c2)OCCO3)cs1,u,-5.7%,7.94µM*,-10.1%
COc1cc(/C=C/c2ccccc2)oc(=O)c1,x,x,x,4.1%
CCCC(=Nc1ccc(N)cc1)C1=C(O)C(C(=O)OC)C(C)(C)CC1=O (stereo not given),118.9%,u,-26.8%,14.1µM*
CCC1CCCCN1S(=O)(=O)c1ccc(C(=O)N(CCCN(C)C)c2nc3cc4c(cc3s2)OCO4)cc1 (stereo not given),56.2µM*,-7.1%,-2.0%,x
CC12CCC(C[N+](C)(C)C1)C2(C)C (stereo not given),5.0%,0.0%,14.7%,8.91µM*
COc1ccccc1C1N=C(c2ccccc2C)NO1 (stereo not given),-11.7%,-7.5%,12.6µM*,x
Cc1cccc(/C=N/NC(=O)Cc2cccs2)c1,-10.8%,-9.0%,11.2µM*,9.7%
CCC(=O)NCCc1c[nH]c2ccccc12,-7.3%,-0.5%,0.5%,7.6%
CCCNC(=O)/C=C/c1ccc(C(C)C)cc1,-0.4%,-2.7%,12.6µM*,1.9%
Cc1ccc(S(=O)(=O)CNC(=S)c2ccc3ccccc3c2)cc1,25.1µM*,-0.7%,26.6%,8.2%

# High-throughput results deposited in PubChem BioAssay by National Center for Advancing Translational Sciences (NCATS).
